Screening data from PubChem.
Sampled rows, rich in hits. Any-hit rate of the full collection: about 0.96%.
Texas Red fluor = Texas Red region autofluorescence. Compound fluorescence, Texas Red channel, 547/618 nm; hits give high values. max dye-equivalent concentration, M. 0.06% of 59,000 active; in the data active = max dye-equivalent concentration above about 10 nM; inconclusive = between about 1.1 nM and that limit
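Compound titrations in 100 mM Tris pH 8.0 were incubated 15 min at room temperature and read at 547 nm excitation / 618 nm emission. Texas Red six-point standard curve on each plate converted fluorescence to dye-equivalent concentration.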
Rhodamine autofl = rhodamine region autofluorescence; Rhodamine-region fluorescence, 547/598 nm, Tris buffer; hits give high values; max dye-equivalent concentration, M; 0.05% of 59,000 active; AID 594; in the data active = max dye-equivalent concentration above about 11 nM; inconclusive = between about 1.1 nM and that limit
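Intensities are converted to rhodamine-equivalent concentration using a six-point rhodamine standard on each plate. Compounds sit 15 min at room temperature in 100 mM Tris buffer, pH 8.0; read uses the 547/598 nm excitation/emission pair.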
A488 autofl = A488 region autofluorescence | compound autofluorescence, A488 spectral region, dye equivalency; Compound Type: qHTS ECL - MLSMR | max dye equivalency, M | 0.1% of 59,000 active | AID 591
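Autofluorescence read at ex 480/em 540 nm after 15 min RT in 100 mM Tris pH 8.0; compound signal normalized to A488 standard series on each plate, reported as dye-equivalent concentration at each test concentration.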
A647 autofl = compound autofluorescence in A647 spectral region; AID 592; 59,000 tested, under 10 active; Compound fluorescence, A647 channel (570/671 nm), Tris buffer; max dye-equivalent concentration, M;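 note: values scaled relative to a standard on each plate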
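Spectral profiling of library compounds in pH 8.0 Tris: 15 min room-temperature incubation, single ex/em pair (570/671 nm), response normalized to Alexa 647 equivalents.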
Fluorescein fluor = compound fluoresces in the fluorescein spectral region; Compound autofluorescence, 480/540 nm, fluorescein-equivalent; hits give high values; max fluorescein-equivalent concentration, M; 0.91% of 59,000 active; AID 593; in the data active = max fluorescein-equivalent concentration above about 10 nM; inconclusive = between about 1.1 nM and that limit
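First, buffer (100 mM Tris, pH 8.0) dispensed; second, compounds and fluorescein standards pinned in; third, 15 min room-temperature incubation; finally, imaging at ex 480 nm/em 540 nm. Fluorescence normalized against the six-point fluorescein curve.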
Resorufin autofl = resorufin region autofluorescence | max dye-equivalent concentration, M | AID 588 | Compound fluorescence, resorufin region 547/598 nm, buffer; hits give high values | 0.04% of 59,000 active
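Intrinsic fluorescence profiled in the resorufin window (ex 547 nm, em 598 nm) after 15 min at room temperature in pH 8.0 Tris buffer (100 mM); responses normalized against a six-point resorufin standard series as dye-equivalent concentration.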
* marks the source's active call; other numbers are inactive results; i = inactive; u = inconclusive. Unless noted, the rule behind the calls is not given here.

SMILES	Texas Red fluor	Rhodamine autofl	A488 autofl	A647 autofl	Fluorescein fluor	Resorufin autofl
CNC(=O)[C@@H]1O[C@@H](n2cnc3c(N)ncnc32)[C@@H](O)[C@H]1O	u	i	i	4.1e-09	u	i
CCN(CC)c1ccc(C=N/C(C#N)=C(\N)C#N)cc1	u	u	2.56e-08M*	2.21e-08	5.03e-07M*	i
C[C@H]1[C@H](C)CC[C@@]2(C(=O)O)CC[C@]3(C)C(=CC[C@@H]4[C@@]5(C)CC[C@H](O)C(C)(C)[C@@H]5CC[C@@]43C)[C@@H]12	i	i	i	2.5e-09	i	i
CN(C)c1ccc(-c2nnc(-c3ccc(S(=O)(=O)C(F)F)cc3)o2)cc1	i	i	i	2.48e-08	2e-08M*	i
CN1CCN(C(=O)CSc2nc(-c3cccs3)cc(-c3cccs3)c2C#N)CC1	u	i	i	2.6e-08	2.04e-08M*	i
Cn1c(=O)c(-c2ccccc2)nc2cnc(OCc3ccccc3)nc21	i	i	i	3.73e-08	u	i
Cc1cc(=O)[nH]c(SCCOc2ccc3c(c2)CCC3)n1	i	i	i	1e-09	i	i
CCOC(=O)c1cc2c(=O)n3ccccc3nc2n(Cc2ccccc2)c1=N	i	i	u	2.03e-08	1.6e-07M*	i
C=CCN1C(=O)C2(c3ccccc31)C1CCCC=C1C(C#N)=C(N)C2(C#N)C#N (configuration not stated)	i	i	i	1.48e-08	i	i
N#Cc1c(/N=C/c2ccco2)sc2c1CCCCC2	i	i	i	1e-09	i	i
CC(C)(C(=O)O)c1ccc([C@@H](O)CCCN2CCC(C(O)(c3ccccc3)c3ccccc3)CC2)cc1	u	i	i	2.08e-08	u	i
CC(=O)O[C@H]1C(=O)[C@]2(C)[C@H]([C@H](OC(=O)c3ccccc3)[C@@]3(O)C[C@H](OC(=O)[C@@H](O)[C@@H](NC(=O)c4ccccc4)c4ccccc4)C(C)=C1C3(C)C)[C@]1(OC(C)=O)CO[C@@H]1C[C@@H]2O	i	i	i	1.64e-08	i	i
CCc1c(C)c(C#N)c2nc3ccccc3n2c1-n1nc(C)cc1C	i	i	i	5.94e-08	u	i
COc1ccc(C(=O)[C@H]2[C@H]3[C@@H](C(=O)[C@@H]4OC[C@H]3O4)[C@H]3C=Cc4ccccc4N32)c(OC)c1	i	i	i	2.05e-08	i	i
COc1cc(O)c2c(O)c3c(c4c2c1[C@@]1(C4)C(C)=CCCC1(C)C)[C@H](O)[C@@]1(O)CC(=O)C(C(N)=O)=C(O)[C@]1(O)C3=O	i	i	i	1e-09	2.05e-08M*	i
COc1cccc2c1C(=O)c1c(O)c3c(c(O)c1C2=O)C[C@@](O)(C(C)=O)C[C@@H]3O[C@H]1C[C@H](N)[C@H](O)[C@H](C)O1	6.51e-08M*	6.36e-08M*	u	3.3e-09	2.21e-07M*	5.95e-08M*
CC(=O)O[C@@H]1C[C@]2(C)[C@H](C[C@@H](O)[C@H]3[C@@]4(C)CC[C@@H](O)[C@@H](C)[C@@H]4CC[C@@]32C)/C1=C(\CCC=C(C)C)C(=O)O	i	i	i	2.7e-09	i	i
C=CCn1c(=S)[nH]c2nc3c(cc2c1=O)CCCC3	i	i	i	2e-09	i	i
CCN(CC)c1ccc2cc(-c3nnc(-c4ccncc4)o3)c(=O)oc2c1	i	i	4.76e-08M*	1.22e-08	1.02e-06M*	i
COc1cc(/C=C(\C#N)C(=O)c2ccc(O)c(O)c2)cc(I)c1O	i	i	i	1e-09	1.32e-08M*	i
CCN(CC)CC[n+]1ccc2c(C)c3[nH]c4ccccc4c3c(C)c2c1	i	i	i	4.04e-08	1.7e-08M*	i
O=C1c2ccccc2-c2onc3ccc(NCCCn4ccnc4)c1c23	1.38e-07M*	6.22e-07M*	2.61e-07M*	5.07e-08	4.57e-06M*	6.55e-07M*
C=CCOC(=O)C(C#N)c1nc2ccccc2nc1N1CCN(Cc2ccc3c(c2)OCO3)CC1 (configuration not stated)	i	i	i	1e-09	1.16e-08M*	i
O=S(=O)(Nc1nc2ccccc2[nH]1)c1ccccc1	i	i	i	7.5e-09	2.16e-08M*	i
O=C1c2ccccc2C(=O)N1CCC(=O)N1CCCc2ccccc21	i	i	i	1.68e-08	i	i
COc1ccc(OC)c(/C=c2\sc3nc(-c4cccs4)nn3c2=O)c1	i	i	u	2.4e-09	1.77e-07M*	i
COc1ccc2c(Cl)cc(NC(=S)Nc3ccccc3)nc2c1	u	i	i	9.5e-09	i	i
CCN1C(=S)SC(=O)C1=C1C=C(C)N(CCOC)C(C)=C1	i	i	i	1e-09	1.06e-08M*	i
Cc1cc(=O)[nH]c(SCCOc2ccc(OC(C)C)cc2)n1	u	u	i	1.71e-08	2.25e-08M*	u
